Read-out in assay [1]: Tissue plasminogen activator (tPA), PLAT (gene 5327)
Put plainly: BSK_BE3C_tPA: BioMAP Diversity Plus: BE3C Assay for Tissue plasminogen activator (tPA) Biomarker Activity (AID 2283041).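 On outcome: tPA level quantified by ELISA one day after compound addition.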 Conditions: primary human bronchial epithelial cells; actives raise or lower the signal. The method, boiled down: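 Gain- or loss-of-signal in tPA, measured by ELISA, derived by bidirectional fitting against DMSO. Cells: human primary bronchial epithelial; read at 24 h after chemical dosing.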

Read-out in assay [2]: Interleukin-8 (IL8), CXCL8 (gene 3576)
Briefly: BSK_CASM3C_IL8: BioMAP Diversity Plus: CASM3C Assay for Interleukin-8 (IL8) Biomarker Activity (AID 2283042).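 Further: IL-8 protein level quantified by ELISA.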 Conditions: primary human coronary artery smooth muscle cells; actives raise or lower the signal.

Read-out in assay [3]: Human Leukocyte Antigen - DR isotype (HLADR), HLA-DRA (gene 3122)
Briefly: BSK_CASM3C_HLADR: BioMAP Diversity Plus: CASM3C Assay for Human Leukocyte Antigen - DR isotype (HLADR) Biomarker Activity (AID 2283043).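 Further: cell-surface HLA-DR protein level quantified by ELISA.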 Conditions: primary human coronary artery smooth muscle cells; actives raise or lower the signal.

Read-out in assay [4]: Macrophage colony-stimulating factor (MCSF), CSF1 (gene 1435)
Briefly: BSK_CASM3C_MCSF: BioMAP Diversity Plus: CASM3C Assay for Macrophage colony-stimulating factor (MCSF) Biomarker Activity (AID 2283044).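 Further: M-CSF protein amount quantified by ELISA after 24 h exposure.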 Conditions: primary human coronary artery smooth muscle cells; actives raise or lower the signal.

Read-out in assay [5]: Low-density lipoprotein receptor (LDLR), LDLR (gene 3949)
Briefly: BSK_CASM3C_LDLR: BioMAP Diversity Plus: CASM3C Assay for Low-density lipoprotein receptor (LDLR) Biomarker Activity (AID 2283045).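 Further: LDLR protein level on the cell surface quantified by ELISA.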 The following applies: primary human coronary artery smooth muscle cells; actives raise or lower the signal.

Read-out in assay [6]: Monocyte Chemoattractant Protein-1 (MCP1), CCL2 (gene 6347)
Put plainly: BSK_CASM3C_MCP1: BioMAP Diversity Plus: CASM3C Assay for Monocyte Chemoattractant Protein-1 (MCP1) Biomarker Activity (AID 2283046).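 Further: MCP-1 level quantified by ELISA 24 h after dosing.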 Conditions: primary human coronary artery smooth muscle cells; actives raise or lower the signal.

Assay [7] is described as follows: BSK_CASM3C_Proliferation: Cell Proliferation Assessment in the BioMAP Diversity Plus: CASM3C Assay (AID 2283047).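 Further: sulforhodamine B total protein stain as relative cell number at 560 nm; sub-confluent cells exposed 48 h before staining; fitted both ways against DMSO so gain or loss of cell number.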 Conditions: primary human coronary artery smooth muscle cells.
Read-out in assay [8]: Monokine induced gamma interferon (MIG), CXCL9 (gene 4283)
Briefly: BSK_CASM3C_MIG: BioMAP Diversity Plus: CASM3C Assay for Monokine induced gamma interferon (MIG) Biomarker Activity (AID 2283048).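 Further: MIG protein level measured by ELISA.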 Conditions: primary human coronary artery smooth muscle cells; actives raise or lower the signal.

Read-out in assay [9]: serum amyloid A (SAA), SAA1 (gene 6288)
Briefly: BSK_CASM3C_SAA: BioMAP Diversity Plus: CASM3C Assay for serum amyloid A (SAA) Biomarker Activity (AID 2283049).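 Further: SAA protein level quantified by ELISA.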 The following applies: primary human coronary artery smooth muscle cells; actives raise or lower the signal.

Assay [10] can be described thus: BSK_CASM3C_SRB: Viability Assessment in the BioMAP Diversity Plus: CASM3C Assay (AID 2283050).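 Further: total protein by SRB staining as cytotoxicity measure in parallel cultures; cells exposed to compound for 24 h.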 The following applies: primary human coronary artery smooth muscle cells.
Read-out in assay [11]: Thrombomodulin, THBD (gene 7056)
Put plainly: BSK_CASM3C_Thrombomodulin: BioMAP Diversity Plus: CASM3C Assay for Thrombomodulin Biomarker Activity (AID 2283051).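 Further: thrombomodulin protein level measured by ELISA 24 h after dosing.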 Conditions: primary human coronary artery smooth muscle cells; actives raise or lower the signal.

Read-out in assay [12]: Tissue Factor, F3 (gene 2152)
Put plainly: BSK_CASM3C_TissueFactor: BioMAP Diversity Plus: CASM3C Assay for Tissue Factor Biomarker Activity (AID 2283052).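 Further: cell surface tissue factor protein level read by ELISA.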 The following applies: primary human coronary artery smooth muscle cells; actives raise or lower the signal.

Read-out in assay [13]: Interferon-gamma inducible Protein 10 (IP10), CXCL10 (gene 3627)
Briefly: BSK_hDFCGF_IP10: BioMAP Diversity Plus: hDFCGF Assay for Interferon-gamma inducible Protein 10 (IP10) Biomarker Activity (AID 2283053). The following applies: primary human foreskin fibroblasts; actives raise or lower the signal. The essentials:
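Cells: human dermal foreskin fibroblasts. Exposure: 24 h post-dosing. Detection: IP-10 ELISA, with values expressed against DMSO controls and fitted in both directions.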

Read-out in assay [14]: Urokinase-type plasminogen activator receptor (uPAR), PLAUR (gene 5329)
Put plainly: BSK_CASM3C_uPAR: BioMAP Diversity Plus: CASM3C Assay for Urokinase-type plasminogen activator receptor (uPAR) Biomarker Activity (AID 2283054).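 Further: cell-surface uPAR protein level quantified by ELISA.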 The following applies: primary human coronary artery smooth muscle cells; actives raise or lower the signal.

Read-out in assay [15]: Vascular cell adhesion molecule 1 (VCAM1), VCAM1 (gene 7412)
Briefly: BSK_CASM3C_VCAM1: BioMAP Diversity Plus: CASM3C Assay for Vascular cell adhesion molecule 1 (VCAM1) Biomarker Activity (AID 2283055).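 Further: VCAM-1 protein level quantified by ELISA on the cells.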 The following applies: primary human coronary artery smooth muscle cells; actives raise or lower the signal.

Read-out in assay [16]: Collagen III, COL3A1 (gene 1281)
Put plainly: BSK_hDFCGF_CollagenIII: BioMAP Diversity Plus: hDFCGF Assay for Collagen III Biomarker Activity (AID 2283056). Conditions: primary human foreskin fibroblasts; actives raise or lower the signal. The essentials: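 Human foreskin primary fibroblasts were exposed to test chemicals for 24 h, after which collagen III was quantified by ELISA. Activity was fitted bidirectionally against DMSO as negative control and baseline.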

Read-out in assay [17]: Epidermal growth factor receptor (EGFR), EGFR (gene 1956)
Briefly: BSK_hDFCGF_EGFR: BioMAP Diversity Plus: hDFCGF Assay for Epidermal growth factor receptor (EGFR) Biomarker Activity (AID 2283057). The following applies: primary human foreskin fibroblasts; actives raise or lower the signal. The method, boiled down:
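Dosing human primary skin fibroblasts, then measuring surface EGFR by ELISA at 24 h, gives the endpoint; gains and losses relative to DMSO were fitted in both directions.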

Read-out in assay [18]: Interleukin-8 (IL8), CXCL8 (gene 3576)
Put plainly: BSK_hDFCGF_IL8: BioMAP Diversity Plus: hDFCGF Assay for Interleukin-8 (IL8) Biomarker Activity (AID 2283058). Conditions: primary human foreskin fibroblasts; actives raise or lower the signal. The essentials: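 hDFCGF human dermal fibroblasts; 24 h chemical exposure; IL-8 by ELISA; bidirectional curve fit vs DMSO baseline; gain or loss of signal scored.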

A short description of assay [19]: BSK_hDFCGF_Proliferation: Cell Proliferation Assessment in the BioMAP Diversity Plus: hDFCGF Assay (AID 2283059).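 Further: curves fitted for both rise and fall of signal versus DMSO baseline.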 The following applies: primary human foreskin fibroblasts. The method, boiled down:
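Primary human foreskin fibroblasts, sub-confluent; […]; 10% TCA fix, 0.1% SRB stain, A560 total protein. Gain/loss fitted bidirectionally vs DMSO control.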

Read-out in assay [20]: Macrophage colony-stimulating factor (MCSF), CSF1 (gene 1435)
Briefly: BSK_hDFCGF_MCSF: BioMAP Diversity Plus: hDFCGF Assay for Macrophage colony-stimulating factor (MCSF) Biomarker Activity (AID 2283060). Conditions: primary human foreskin fibroblasts; actives raise or lower the signal. The method, boiled down:
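Human foreskin primary fibroblasts were treated with test chemical for 24 h, and M-CSF was then measured by ELISA. Data were fitted bidirectionally against DMSO as the negative control and activity baseline.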

Molecules are shown by their SMILES. The source made the active and inactive calls. How the source made its calls: active means hit-call score of the fitted dose curve at least 0.9, where 1 is the maximum; inactive means score below 0.9.

Consider `C=C(F)C(=O)OC(C(F)(F)F)C(F)(F)F`, for which the result in assay [1], in [2], in assay [3], in assay [4], in assay [5] and in assay [6] was inactive. Besides, the result in assay [7], in assay [8], in assay [9], in [10], in assay [11] and in [12] was inactive. The outcome in assay [13], in [14], in [15], in assay [16], in assay [17] and in assay [18] was inactive. Besides, the outcome in assay [19] and in assay [20] was inactive.
For the compound `COC(=O)c1ccc(C(=O)OC)cc1`, the result in [1], in [2], in assay [3], in [4], in assay [5] and in [6] was inactive. The result in assay [7], in assay [8], in assay [9], in assay [10], in assay [11] and in assay [13] was inactive. Also, the result in assay [14], in assay [15], in assay [16], in assay [17], in [18] and in [19] was inactive. In addition, the outcome in assay [20] was inactive.
Take `CCC(=O)OCC=Cc1ccccc1`: the outcome in [1], in assay [2], in assay [3], in [4], in [5] and in assay [6] was inactive. Also, the result in [7], in assay [8], in assay [9], in assay [10], in assay [11] and in assay [12] was inactive. The result in [13], in assay [14], in assay [15], in assay [16], in [17] and in assay [18] was inactive. Besides, the result in assay [19] and in [20] was inactive.
In the case of `CCCCCCCC1CCCC1=O` (centres undefined), the AC50 in assay [1] was 33.4 µM (active); in assay [3], 35.2 µM (active); in assay [4], 31.9 µM (active); in [5] it was 30.5 µM (active); in assay [6], 34.3 µM (active); in assay [7], 31.2 µM (active). In addition, the AC50 in assay [8] was 31.8 µM (active); in assay [9], 36.2 µM (active); in assay [10], 36.6 µM (active); in assay [12], 31.8 µM (active); in assay [14], 29.5 µM (active); in [15] it was 30.9 µM (active). Also, the AC50 in [19] was 33.3 µM (active). For the same compound, the outcome in [2], in assay [11], in assay [13], in assay [16], in [17] and in assay [18] was inactive. Moreover, the outcome in [20] was inactive.
As to `CC(=O)CCC=C(C)CCC=C(C)C`, the result in [1], in assay [2], in assay [3], in [4], in assay [5] and in assay [6] was inactive. Also, the result in assay [8], in assay [9], in [10], in [11], in [12] and in assay [13] was inactive. Besides, the outcome in assay [14], in assay [16], in assay [17], in [18] and in assay [20] was inactive. Moreover, the results for the concentration at half-maximal activity (AC50) in [7], in assay [15] and in [19] were 0.197 µM (active), 25.4 µM (active) and 31.3 µM (active), respectively.
Turning to `CCCCOCCOCCO`, the outcome in assay [1], in assay [2], in [3], in [4], in [5] and in [6] was inactive. Besides, the outcome in assay [7], in assay [8], in [9], in assay [10], in assay [11] and in [12] was inactive. Besides, the outcome in [13], in assay [14], in [15], in assay [16], in assay [17] and in [18] was inactive. In addition, the outcome in assay [19] and in assay [20] was inactive.

A word on the AC50: it is the concentration giving half of the maximal activity seen.

Values taken from PubChem BioAssay (EPA / NIEHS).
